Reference: the supplement of paper PMC12350171
Counter-ions that a name gives are not always drawn. A number with no mark means an inactive call.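 Rule for the calls: active = normalised median growth AUC below 0.1 of DMSO control; inactive = AUC 0.1 or higher.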

These molecules were tested on S. enterica typhimurium tolC KO (assay: growth AUC normalised to DMSO control (median) (fraction of control); higher = less growth inhibition, active = hit call of the paper). Conditions: 20 µM.
How it was run: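 Area under the growth curve, calculated by the trapezoidal rule up to entry into stationary phase, was normalised to vehicle wells on the same plate. Strains had been passaged twice overnight without oxygen and then grown in mGAM in 96-well plates from OD578 0.01, each with an approved-drug library compound at 20 μM in 1% DMSO. OD578 was read hourly over 24 h in an anaerobic incubator, and the median of three biological replicates is given.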
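Note: active when median AUC fell below 0.1.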

Row | Compound | growth AUC normalised to DMSO control
1 | Cc1cc(/C=C/c2ccc3cc(N(C)C)ccc3[n+]2C)c(C)n1-c1ccccc1 [Pyrvinium pamoate] | 0.61
2 | CCOc1ccc2nc(S(N)(=O)=O)sc2c1 [Ethoxzolamide] | 0.998
3 | Cc1cc(C#N)cc(C)c1Oc1nc(Nc2ccc(C#N)cc2)nc(N)c1Br [Etravirine] | 1.01
4 | O=C1C(=O)c2ccccc2C(O)=C1C1CCC(c2ccc(Cl)cc2)CC1 (stereo not drawn) [Atovaquone] | 1.01
5 | CC(C)OC(=O)C(C)(C)Oc1ccc(C(=O)c2ccc(Cl)cc2)cc1 [Fenofibrate] | 0.94
6 | NNc1nncc2ccccc12 [Hydralazine hydrochloride] | 0.992
7 | CC(C)(CO)[C@@H](O)C(=O)NCCC(=O)NCCSSCCNC(=O)CCNC(=O)[C@H](O)C(C)(C)CO [D-Pantethine] | 1
8 | O=C1[C@@H]2[C@H]3CC[C@H](C3)[C@@H]2C(=O)N1CCCCN1CCN(c2ncccn2)CC1 [Tandospirone] | 0.996
9 | C[N+](C)(C)C[C@H](O)CC(=O)[O-] [Levocarnitine] | 1
10 | O=C(O)c1cc(/N=N/c2ccc(S(=O)(=O)Nc3ccccn3)cc2)ccc1O [Sulfasalazine] | 1.01
11 | COC1=CC(=O)C[C@@H](C)[C@]12Oc1c(Cl)c(OC)cc(OC)c1C2=O [Griseofulvin] | 0.996
12 | Cn1c(=O)c2nc[nH]c2n(C)c1=O [Theophylline monohydrate] | 1
13 | CC1=C(C)C(=O)C(C(CCCCCC(=O)O)c2ccccc2)=C(C)C1=O (stereo not drawn) [Seratrodast] | 0.999
14 | N=C(N)c1ccc(OCCCCCOc2ccc(C(=N)N)cc2)cc1 [Pentamidine isethionate] | 0.985
15 | NS(=O)(=O)c1cc2c(cc1Cl)NC(Cc1ccccc1)NS2(=O)=O (stereo not drawn) [Benzylhydrochlorothiazide] | 0.994
16 | CCOC(=O)c1ccc(C#Cc2ccc3c(c2)C(C)(C)CCS3)nc1 [Tazarotene] | 0.982
17 | COc1ccc2c(c1)c(CC(=O)O)c(C)n2C(=O)c1ccc(Cl)cc1 [Indomethacin] | 0.974
18 | C[C@H]1[C@H](OC(=O)CCC(=O)O)O[C@@H]2O[C@@]3(C)CC[C@H]4[C@H](C)CC[C@@H]1[C@@]24OO3 [Artesunate] | 1.01
19 | O=c1[nH]cnc2c1ncn2[C@H]1CC[C@@H](CO)O1 [Didanosine] | 0.949

Row | Compound | growth AUC normalised to DMSO control
20 | C[C@]12CC[C@@H]3c4ccc(O)cc4CC[C@H]3[C@@H]1C[C@@H](O)[C@@H]2O [Estriol] | 0.993
21 | CN(C/C=C/C#CC(C)(C)C)Cc1cccc2ccccc12 [Terbinafine] | 0.928
22 | COc1cc([C@@H]2c3cc4c(cc3[C@@H](O[C@@H]3O[C@@H]5CO[C@@H](C)O[C@H]5[C@H](O)[C@H]3O)[C@H]3COC(=O)[C@H]23)OCO4)cc(OC)c1O [Etoposide] | 0.0378 (active)
23 | Nc1c2ccccc2nc2ccccc12 [Aminacrine] | 0.903
24 | CCN1CCN(C(=O)N[C@@H](C(=O)N[C@@H]2C(=O)N3[C@@H]2SC(C)(C)[C@@H]3C(=O)O)c2ccccc2)C(=O)C1=O [Piperacillin sodium salt] | 0.00671 (active)
25 | O=C(C1CCCCC1)N1CC(=O)N2CCc3ccccc3C2C1 (stereo not drawn) [Praziquantel] | 0.997
26 | CC(=O)[C@H]1CC[C@H]2[C@@H]3CCC4=CC(=O)CC[C@]4(C)[C@H]3CC[C@]12C [Progesterone] | 0.918
27 | CN1CC(O)c2cc(N=NC(N)=O)c(O)cc21 (stereo not drawn) [Carbazochrome] | 0.952
28 | O=c1[nH]c(=O)n([C@H]2C[C@H](O)[C@@H](CO)O2)cc1C(F)(F)F [Trifluridine] | 0.958
29 | CC(C(=O)O)c1ccc2c(c1)CC(=O)c1ccccc1S2 (stereo not drawn) [Zaltoprofen] | 0.978
30 | C=C(CC)C(=O)c1ccc(OCC(=O)O)c(Cl)c1Cl [Ethacrynic acid] | 1.02
31 | O=c1[nH]c(=O)n([C@H]2C[C@H](O)[C@@H](CO)O2)cc1/C=C/Br [Brivudine] | 1.01
32 | CCCCCCOc1ccccc1C(N)=O [Exalamide] | 0.917
33 | Cc1ncc([N+](=O)[O-])n1CCO [Metronidazole] | 0.991
34 | CCCC(=O)Nc1ncnc2c1ncn2[C@@H]1O[C@@H]2COP(=O)(O)O[C@H]2[C@H]1OC(=O)CCC [Bucladesine sodium salt] | 1.01
35 | CC(C)C[C@H](NC(=O)[C@@H](O)[C@H](N)Cc1ccccc1)C(=O)O [Ubenimex] | 0.992
36 | O=C(Oc1ccccc1)c1ccccc1O [Phenyl salicylate] | 0.975
37 | CC(C)(C)NCC(O)CSc1nc(-c2ccc(C(N)=O)s2)cs1 (stereo not drawn) [Arotinolol hydrochloride] | 1.01
38 | Cc1ncc(C[n+]2csc(CCO)c2C)c(N)n1 [Thiamine hydrochloride] | 0.996
